PubChem BioAssay (NCI)
The panel holds about 83,000 compounds, 20% with a hit somewhere; the sample as a whole holds those more often.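 The test compound was applied at a single concentration to cells in 96-well plates for 48 hours, and percent growth was recorded.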 Values without a mark were called inactive. Calls of active or inactive are those of the source. The calls were made as follows: active = growth percent below 10; inactive = the rest.

system: T-47D breast; test: NCI-60 one-dose screen, 48 h (100 = growth as untreated, 0 = no growth, -100 = all killed); conditions: 10 µM

SMILES	growth
O=C(/C=C/c1ccc(Br)cc1)c1nc2ccccc2n1Cc1ccc(Br)cc1	1.99% (active)
COC(=O)CCn1c(-c2ccc(-n3cc(-c4ccc(O[C@H]5O[C@@H]6OC7(C)CC[C@H]8[C@H](C)CC[C@@H]([C@H]5C)[C@@]68OO7)cc4)nn3)cc2)nc2ccccc21	14.9%
CC1=C(C=O)C2=C(C)C3(CC3)[C@@](C)(O)C(=O)C2=C1	13.5%
N#C[Se]CC(=O)Nc1cccc(C(F)(F)F)c1	51%
CCC[Se]C(=O)c1ccc(C(=O)[Se]CCC)s1	30%
C[C@H]1[C@@H](CC(=O)N[C@@H](Cc2coc3ccccc23)B(O)O)O[C@@H]2OC3(C)CC[C@H]4[C@H](C)CC[C@@H]1[C@@]24OO3	-27.7% (active)
O=C(/C=C/c1ccco1)c1nc2ccccc2n1Cc1ccc(F)cc1	18%
COC(=O)C[C@](O)(CCC(C)C)C(=O)O[C@H]1C(OC)=C[C@@]23CCCN2CCc2cc4c(cc2[C@@H]13)OCO4	-7.42% (active)
C[C@H]1[C@H](OC(=O)CCC(=O)N(CCCc2cn(-c3ccc(C#N)cc3)nn2)CCNc2ccnc3cc(Cl)ccc23)O[C@@H]2OC3(C)CC[C@H]4[C@H](C)CC[C@@H]1[C@@]24OO3	32.1%

system: BT-549 breast; test: as above; conditions: 10 µM

SMILES	growth
COc1cc2cc(C(=O)N3C[C@@H](CCl)c4c3cc(OC(=O)N3CCN(C)[C@@H]5CSSC[C@H]53)c3ccccc43)[nH]c2c(OC)c1OC	-96.4% (active)
CC1=C(CCC=O)C2=C(C)C3(CC3)[C@@](C)(O)C(=O)C2=C1	-23% (active)
COC(=O)C[C@](O)(CCC(C)C)C(=O)O[C@@H]1C(OC)=C[C@]23CCCN2CCc2cc4c(cc2[C@H]13)OCO4	-42% (active)
O=C(/C=C/c1ccc(Cl)cc1)c1nc2ccccc2n1Cc1ccc(F)cc1	2.95% (active)
CC[C@]12C=CCN3CC[C@@]4(c5ccc(OC)cc5N(C)[C@H]4[C@@](O)(C(=O)OC)[C@@H]1OC(=O)CCC[P+](C1CCCCC1)(C1CCCCC1)C1CCCCC1)[C@@H]32	-97.4% (active)
CC1=C2C(=C[C@@](C)(COP(=O)(Oc3ccccc3)Oc3ccccc3)[C@@H]2O)C(=O)[C@@](C)(O)C12CC2	-2.47% (active)
CC(=O)Oc1ccccc1C(=O)NC([Se])=NC1CCCCC1	33.8%
CCOP(=O)(CC(F)(F)C(F)(F)F)OCC	49%
CC(C)C[C@H](NC(=O)CNC(=O)C[C@H]1O[C@@H]2OC3(C)CC[C@H]4[C@H](C)CC[C@@H]([C@H]1C)[C@@]24OO3)B(O)O	-83.5% (active)
C[C@H]1[C@@H](Oc2ccc(-c3cn(-c4ccnc5cc(Cl)ccc45)nn3)cc2)O[C@@H]2OC3(C)CC[C@H]4[C@H](C)CC[C@@H]1[C@@]24OO3	24.9%
C[C@H]1[C@H](OC(=O)CCC(=O)N(CCCc2cn(-c3ccc([N+](=O)[O-])cc3)nn2)CCNc2ccnc3cc(Cl)ccc23)O[C@@H]2OC3(C)CC[C@H]4[C@H](C)CC[C@@H]1[C@@]24OO3	43%
COc1cc2cc(C(=O)N3C[C@@H](CCl)c4c3cc(OC(=O)N3CCN(C)[C@@H]5CSSC[C@@H]53)c3ccccc43)[nH]c2c(OC)c1OC	-82.6% (active)
COc1cc2cc(C(=O)N3C[C@@H](CCl)c4c3cc(OC(=O)N3CCN(C(=O)CCC(=O)N5CCN(C)CC5)[C@@H]5CSSC[C@@H]53)c3ccccc43)[nH]c2c(OC)c1OC	-81.3% (active)
COC(=O)c1ccc(-n2cc(CCCN(CCNc3ccnc4cc(Cl)ccc34)C(=O)CCC(=O)O[C@@H]3O[C@@H]4OC5(C)CC[C@H]6[C@H](C)CC[C@@H]([C@H]3C)[C@@]46OO5)nn2)cc1	43.2%
O=C([Se]C1C=CCCC1)c1ccc(C(=O)[Se]C2C=CCCC2)s1 (stereo not drawn)	-65.7% (active)
O=C(/C=C/c1cccc(Br)c1)c1nc2ccccc2n1Cc1ccc(F)cc1	12.5%
CC[C@]12C=CCN3CC[C@@]4(c5ccc(OC)cc5N(C)[C@H]4[C@@](O)(C(=O)OC)[C@@H]1OC(=O)CCC[P+](c1ccc(C)cc1)(c1ccc(C)cc1)c1ccc(C)cc1)[C@@H]32	-96.9% (active)
O=C(NC([Se])=NC1CCCCC1)c1ccccc1	75.8%
O=C(/C=C/c1ccc(F)cc1)c1nc2ccccc2n1Cc1ccc(F)cc1	-23.8% (active)
O=C(/C=C/c1ccccc1)c1nc2ccccc2n1Cc1ccc(Br)cc1	-69.8% (active)

SMILES	growth
C=CC[Se]C(=O)c1cncc(C(=O)[Se]CC=C)c1	-94.9% (active)
COc1ccc(OC)c(/C=C/C(=O)c2nc3ccccc3n2Cc2ccc(F)cc2)c1	-58.2% (active)
O=C(/C=C/c1ccc(F)cc1)c1nc2ccccc2n1Cc1ccc(Br)cc1	-78.1% (active)
CC[C@]12C=CCN3CC[C@@]4(c5ccc(OC)cc5N(C)[C@H]4[C@@](O)(C(=O)OC)[C@@H]1OC(=O)CCCC[P+](c1ccc(C)cc1)(c1ccc(C)cc1)c1ccc(C)cc1)[C@@H]32	-97% (active)
CC(C)N=C([Se])NC(=O)c1cccs1	43.7%
CC1=C(CCC=NNC(N)=O)C2=C(C)C3(CC3)[C@@](C)(O)C(=O)C2=C1	-33.7% (active)
Cc1ccc2[nH]c(=S)n(-c3ccc(F)cc3)c(=O)c2c1	93.7%
C#CC[Se]C(=O)c1ccc2n[se]nc2c1	52.1%
CC1=C(COCCOC(=O)c2ccc(S(=O)(=O)F)cc2)C2=C(C)C3(CC3)[C@@](C)(O)C(=O)C2=C1	-83% (active)
CC12CCC3(CCC(=O)NCCCNc4ccnc5cc(Cl)ccc45)[C@@](C)(OO[C@]3(C)O1)O2	-7.38% (active)
O=C(/C=C/c1ccc(Br)cc1)c1nc2ccccc2n1Cc1ccc(Br)cc1	-66.2% (active)
COC(=O)CCn1c(-c2ccc(-n3cc(-c4ccc(O[C@H]5O[C@@H]6OC7(C)CC[C@H]8[C@H](C)CC[C@@H]([C@H]5C)[C@@]68OO7)cc4)nn3)cc2)nc2ccccc21	-7.77% (active)
CC1=C(C=O)C2=C(C)C3(CC3)[C@@](C)(O)C(=O)C2=C1	-14.5% (active)
N#C[Se]CC(=O)Nc1cccc(C(F)(F)F)c1	-90.2% (active)
CCC[Se]C(=O)c1ccc(C(=O)[Se]CCC)s1	-86.4% (active)
C[C@H]1[C@@H](CC(=O)N[C@@H](Cc2coc3ccccc23)B(O)O)O[C@@H]2OC3(C)CC[C@H]4[C@H](C)CC[C@@H]1[C@@]24OO3	-92% (active)
O=C(/C=C/c1ccco1)c1nc2ccccc2n1Cc1ccc(F)cc1	59.7%
COC(=O)C[C@](O)(CCC(C)C)C(=O)O[C@H]1C(OC)=C[C@@]23CCCN2CCc2cc4c(cc2[C@@H]13)OCO4	-33.7% (active)
C[C@H]1[C@H](OC(=O)CCC(=O)N(CCCc2cn(-c3ccc(C#N)cc3)nn2)CCNc2ccnc3cc(Cl)ccc23)O[C@@H]2OC3(C)CC[C@H]4[C@H](C)CC[C@@H]1[C@@]24OO3	24.2%
